From PubChem BioAssay (Tox21)
Values without a mark were called inactive. Records with an inconclusive call do not appear. A call without a number means that no potency is given here. Calls of active or inactive are those of the source. Unless noted, the call rests on the fitted dose curve; in most records, active means well fitted curve in the direction sought with a large enough effect in the repeat runs; inconclusive means weak or mixed curves; inactive means no such curve, though single readings can be large; an effect the other way counts as inactive or inconclusive.

Legend:
[1] = qHTS assay to identify small molecule agonists of the hypoxia (HIF-1) signaling pathway - cell viability counter screen (AID 1224844; calls by dose curve; further: nearly all actives have a fitted effect of over 50% in size)
Summary of the method: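 Same wells as the HIF-1 reporter screen; ME-180 cells carrying HRE-bla, 17 hr treatment at 37C; CellTiter-Glo luminescence read after 30 min at room temperature.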

[2] = qHTS assay to identify small molecule agonists of H2AX (AID 1224845; active means well fitted activation curve with a large enough effect in the signal ratio in the repeat runs, not every such curve was filed as active; the % refers to the signal ratio)
Summary of the method: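 Wild-type CHO-K1 cells, plated overnight, exposed 3hr at 37C to 15 concentrations (0.76% DMSO final). Lysed, then HTRF anti-pH2AX (S139) cryptate and anti-H2AX-d2 antibodies, 24 hr room temperature; 665/620 nm emission read.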

[3] = qHTS assay to identify small molecule agonists of the hypoxia (HIF-1) signaling pathway (AID 1224846; active means well fitted activation curve with a large enough effect in the signal ratio in the repeat runs, not every such curve was filed as active; the % refers to the signal ratio)
Summary of the method: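 In ME-180 cells bearing an HRE-bla construct, 17 h treatment with DMSO-dissolved compounds at 37C was followed by CCF4-AM loading to quantify reporter induction.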

[4] = qHTS assay to identify small molecule agonists of H2AX - cell viability counter screen (AID 1224847; calls by dose curve; further: top concentration of the series differs between compounds; nearly all actives have a fitted effect of over 30% in size)
Summary of the method: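 Compounds tested at 15 concentrations were incubated 3 hr at 37C with wild-type CHO-K1 cells; cellular ATP-based luminescence (CellTiter-Glo) indicated viability.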

[5] = qHTS assay to identify small molecule antagonists of the estrogen related receptor (ERR) signaling pathway from Tox21 library (AID 1224848); further: nearly all actives have a fitted effect of over 50% in size; further: potency means the concentration at half of the fitted maximal effect
Summary of the method: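 Compounds dissolved in DMSO are pin-transferred onto ERR reporter cells (2,000 per well) that have settled for 6 h at 37 C. Plates then incubate 18 h at 37 C before ONE-Glo luciferase reagent and a luminescence read 30 min later.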

[6] = qHTS assay to identify small molecule agonists of the estrogen related receptor (ERR) signaling pathway from Tox21 library (AID 1224849; calls by dose curve; further: nearly all actives have a fitted effect of over 15% in size); conditions: ERR reporter cell line, ONE-Glo luciferase, 18 h; at 92.4 µM (top of the series) unless noted
Summary of the method: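 Reporter cells (ERR, NTP source) treated with Tox21 10K compounds 18 h, 37 C. Readout: ONE-Glo luminescence, 30 min RT.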

[7] = qHTS RealTime-Glo MT Cell Viability Assay in HepG2 cells - 24 hour (AID 1224867); further: nearly all actives have a fitted effect of over 50% in size
Summary of the method: (§1)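 Luminescence read-out: viable HepG2 cells reduce a prosubstrate to a NanoLuc substrate, giving a signal proportional to live cell number. Reads taken at 0, 8, 16, 24, 32 and 40 h of compound exposure at 37 C.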

[8] = A CellTox Green Cytotoxicity Assay to monitor cytotoxicity in HEK293 cells - 0 hour (AID 1224869); further: nearly all actives have a fitted effect of over 50% in size
Summary of the method: (§2)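 Homogeneous no-lysis format: HEK293 cell suspension mixed with CellTox Green reagent, seeded, incubated 5 h at 37 C/5% CO2, then dosed by pintool with compound in DMSO.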

[9] = qHTS RealTime-Glo MT Cell Viability Assay in HepG2 cells - 40 hour (AID 1224870); further: nearly all actives have a fitted effect of over 50% in size
Summary of the method: (§3)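 HepG2 cells (600/well) mixed with RealTime-Glo MT reagent, settled 5 h at 37 C/5% CO2 before compound addition. Nonlytic NanoLuc luminescence from viable-cell prosubstrate reduction read repeatedly during 40 h treatment at 37 C.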

[10] = A CellTox Green Cytotoxicity Assay to monitor cytotoxicity in HEK293 cells - 40 hour (AID 1224871); further: nearly all actives have a fitted effect of over 45% in size; further: potency means the concentration at half of the fitted maximal effect
Summary of the method: as §2

[11] = qHTS RealTime-Glo MT Cell Viability Assay in HEK293 cells - 16 hour (AID 1224872); further: nearly all actives have a fitted effect of over 50% in size; further: potency means the concentration at half of the fitted maximal effect
Summary of the method: (§4)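 Nonlytic real-time viability readout: viable cells convert prosubstrate to NanoLuc substrate, giving luminescence proportional to live cell number. HEK293, 600 cells/well, compound added after 5 h, continuous culture at 37 C.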

[12] = qHTS RealTime-Glo MT Cell Viability Assay in HEK293 cells - 40 hour (AID 1224874); conditions: RealTime-Glo luminescence; max response: stronger effect = lower value; further: nearly all actives have a fitted effect of over 50% in size; further: potency means the concentration at half of the fitted maximal effect
Summary of the method: (§5)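 Measured as luminescence from the same continuously cultured HEK293 wells at successive time points (0, 8, 16, 24, 32, 40 h) after compound addition. Reagent present from seeding; dosing at 5 h; incubation 37 C.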

[13] = A CellTox Green Cytotoxicity Assay to monitor cytotoxicity in HEK293 cells - 24 hour (AID 1224875); further: nearly all actives have a fitted effect of over 45% in size
Summary of the method: as §2

[14] = A CellTox Green Cytotoxicity Assay to monitor cytotoxicity in HepG2 cells - 16 hour (AID 1224876); further: nearly all actives have a fitted effect of over 45% in size
Summary of the method: (§6)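 Fluorescent DNA-binding dye, 600 HepG2 cells/well, 5 h preincubation then compound in DMSO; same plates read at 0–40 h, 37 C.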

[15] = qHTS RealTime-Glo MT Cell Viability Assay in HepG2 cells - 32 hour (AID 1224877); further: nearly all actives have a fitted effect of over 55% in size
Summary of the method: as §1

[16] = A CellTox Green Cytotoxicity Assay to monitor cytotoxicity in HepG2 cells - 24 hour (AID 1224878); further: nearly all actives have a fitted effect of over 45% in size
Summary of the method: as §6

[17] = A CellTox Green Cytotoxicity Assay to monitor cytotoxicity in HepG2 cells - 40 hour (AID 1224879); further: nearly all actives have a fitted effect of over 40% in size
Summary of the method: as §6

[18] = qHTS RealTime-Glo MT Cell Viability Assay in HEK293 cells - 0 hour (AID 1224880)
Summary of the method: as §5

[19] = qHTS RealTime-Glo MT Cell Viability Assay in HEK293 cells - 32 hour (AID 1224868); further: nearly all actives have a fitted effect of over 50% in size; further: potency means the concentration at half of the fitted maximal effect
Summary of the method: as §4

[20] = qHTS RealTime-Glo MT Cell Viability Assay in HepG2 cells - 8 hour (AID 1224873); further: nearly all actives have a fitted effect of over 55% in size
Summary of the method: as §3

NC(=S)N/N=C/c1cccnc1
Potency [1]: inactive | Potency [2]: inactive | outcome [3]: inactive | Potency [4]: inactive | Potency [5]: inactive | activity change, positive = activation [6]: 0.0845% [at 42.5 µM] | Potency [7]: inactive | Potency [8]: inactive | Potency [9]: inactive | Potency [10]: inactive | Potency [11]: inactive | max response [12]: 6.57% | Potency [13]: inactive | Potency [14]: inactive | Potency [15]: inactive | Potency [16]: inactive | Potency [17]: inactive | Potency [18]: inactive

C=CC[N+]1([C@H]2C[C@H]3[C@@H]4CC[C@H]5C[C@H](OC(C)=O)[C@@H](N6CCCCC6)C[C@]5(C)[C@H]4CC[C@]3(C)[C@H]2OC(=O)CC)CCCCC1
Potency [1]: inactive | Potency [2]: inactive | outcome [3]: inactive | Potency [4]: inactive | Potency [5]: inactive | activity change, positive = activation [6]: -0.214% [at 42.5 µM] | Potency [19]: inactive | Potency [8]: inactive | Potency [9]: inactive | Potency [11]: inactive | Potency [20]: inactive | max response [12]: -20.7% | Potency [13]: inactive | Potency [16]: inactive | Potency [18]: inactive

CCc1nn(C2CCCCC2)c2cc(C3(C#N)CCC(C(=O)O)CC3)ccc12 (centres undefined)
Potency [1]: inactive | Potency [2]: inactive | outcome [3]: inactive | Potency [4]: inactive | Potency [5]: 48.6 µM (active) | activity change, positive = activation [6]: -46.5% | Potency [7]: inactive | Potency [19]: inactive | Potency [8]: inactive | Potency [10]: inactive | Potency [11]: inactive | Potency [20]: inactive | max response [12]: 0.457% | Potency [13]: inactive | Potency [14]: inactive | Potency [16]: inactive | Potency [17]: inactive | Potency [18]: inactive

CCCCOCCOCCOCCOCCO
Potency [1]: inactive | Potency [2]: inactive | outcome [3]: inactive | Potency [4]: inactive | Potency [7]: inactive | Potency [19]: inactive | Potency [8]: inactive | Potency [9]: inactive | Potency [10]: inactive | Potency [11]: inactive | Potency [20]: inactive | max response [12]: -11.7% | Potency [13]: inactive | Potency [14]: inactive | Potency [15]: inactive | Potency [18]: inactive

CC(Cc1cccc(C(F)(F)F)c1)NCCOC(=O)c1ccccc1 (centres undefined)
Potency [1]: inactive | Potency [2]: inactive | outcome [3]: inactive | Potency [7]: inactive | Potency [8]: inactive | Potency [9]: inactive | Potency [10]: 21.3 µM (active) | Potency [20]: inactive | Potency [13]: inactive | Potency [15]: inactive | Potency [18]: inactive

CC(=O)c1c(C)c([N+](=O)[O-])c(C(C)(C)C)c([N+](=O)[O-])c1C
Potency [1]: inactive | Potency [2]: inactive | outcome [3]: inactive | Potency [7]: inactive | Potency [19]: inactive | Potency [8]: inactive | Potency [9]: inactive | Potency [10]: inactive | Potency [20]: inactive | max response [12]: -9.27% | Potency [13]: inactive | Potency [14]: inactive | Potency [15]: inactive | Potency [16]: inactive | Potency [17]: inactive | Potency [18]: inactive

Oc1ccc(Cc2ccccc2)cc1
Potency [1]: inactive | Potency [2]: inactive | outcome [3]: inactive | Potency [5]: inactive | activity change, positive = activation [6]: 2.56% | Potency [19]: 36 µM (active) | Potency [8]: inactive | Potency [9]: inactive | Potency [20]: inactive | Potency [12]: 40.4 µM (active) | Potency [14]: inactive | Potency [15]: inactive | Potency [18]: inactive

CC(C)(C)c1cc(O)c(C(C)(C)C)cc1O
Potency [1]: inactive | Potency [2]: inactive | Potency [4]: inactive | Potency [5]: 24.3 µM (active) | activity change, positive = activation [6]: -60.5% | Potency [7]: inactive | Potency [19]: 24.5 µM (active) | Potency [8]: inactive | Potency [9]: inactive | Potency [10]: inactive | Potency [11]: 17.4 µM (active) | Potency [20]: inactive | Potency [12]: 30.9 µM (active) | Potency [13]: inactive | Potency [15]: inactive | Potency [17]: inactive | Potency [18]: inactive
